The record followed here is ChEMBL document CHEMBL5308541, “MAIP: An Open-Source Tool to Enrich High-Throughput Screening Output and Identify Novel, Druglike Molecules with Antimalarial Activity” (ACS Med Chem Lett, 2023).

The structures appear in SMILES notation. The campaign covered roughly 4,800 compounds. About 420 (8.8%) showed an effect of 50% or more. For the sample, strong results were picked, then their nearest neighbours and some compounds at random.

In general, % Inhibition refers to the relative decrease from the control value, in per cent.

The test relates to Plasmodium falciparum. Nature of the test: Confirmatory screen in NF54 nanoGlo assay, in single point, at 2uM, 72h. The class given is functional, Erythrocyte. Conditions: timepoint 72 hour.
For the molecule `O[C@@H](CNCc1cc2cc(Cl)c(Cl)cc2[nH]1)c1ccc(F)cc1`, the “% Inhibition” value is 79%.
Then `Cc1cccc(N2CCC(NCc3cc(C)cc(CN4CCN(C)CC4)c3C)CC2)c1`, with 61%; and `Cc1cc(C)c(-c2csc(Nc3ncnc4[nH]ncc34)n2)cc1C`, with 19%; and `Cc1cc(NC[C@H]2CN(CC(C)C)CCO2)c2ccccc2n1`, with 26%.
Turning to `Cc1ccc(-c2cc(C(=O)NC3CCN(C4CCN(C)CC4)CC3)n[nH]2)cc1C`, the “% Inhibition” value was 98%.
On to `OC[C@H](CNCc1cc2ccc(F)cc2[nH]1)c1ccccc1Cl`, for which the “% Inhibition” value came to 72%.
Consider `Cc1cc(O)c(Cl)cc1-c1ccc2nccc(N)c2c1`, for which the “% Inhibition” value is recorded as 90%.
Then `C[C@@H](CNC1CCN(C2CCN(C)CC2)CC1)c1cccc(Cl)c1`, with 98%.
Next, `COCCN1CC[C@H](CNC2CCN(c3ncc4ccc(F)cc4n3)CC2)C1`: 59%.
Next, `CCN1C[C@H](Nc2nc(C)nc3sccc23)[C@@H](OC)C1`: 98%; `CCCC(=O)NC1COCC1Cc1ccncc1` (stereo unspecified): 83%.
With `c1cc(CN2CCN(c3cc(N4CCN(Cc5ccncc5)CC4)ncn3)CC2)ccn1`, the “% Inhibition” value stood at 0%.
Next, `COCCCN1CCC(Nc2ncnc3cc(C)c(C)cc23)CC1`: 97%.
Next, `CC(C)CCOc1ccc2[nH]c(-c3cc(N4CCC[C@@H]4CS(C)(=O)=O)ccn3)cc2c1`: 99%; `c1ccc2c(CNCCC3CCN(c4ccncc4)CC3)csc2c1`: 77%.
Then `Cc1cc(N2CCC(NCCCN3CCCc4ccccc43)CC2)nc(N)n1`, with 74%; and `N#Cc1ccc(N2C[C@H](COCC3CC3)C3(CCN(Cc4cccc(O)c4)CC3)C2)cc1C(F)(F)F`, with 80%.
With `Cc1c(CN2CCC(O)(Cn3ccnc3)CC2)[nH]c2c(Cl)cccc12`, the “% Inhibition” value is given as 96%.
Next, `Oc1ccc(OC(F)(F)F)cc1-c1ccc2nccn2n1`: 83%; `CN1CCN(CCOc2ccccc2CN(C)Cc2cc3cc(F)ccc3[nH]2)CC1`: 87%; `CCc1ccc2ncnc(NCCCN3CCN(CCO)CC3)c2c1`: 43%.
Then `COc1cc2nc(NCC3(N4CCN(C)CC4)CCCC3)cc(C)c2cc1OC`, with 84%.
Regarding `COc1ccc2c(O)c(Br)c(C)nc2c1`, the “% Inhibition” value turned out to be 78%.
As for `CCN(Cc1[nH]c2ccc(Cl)cc2c1C)CC1CCN(C2CCN(C)CC2)CC1`, the “% Inhibition” value was 89%.
Then `Cc1cc(N2CCC(NC3CCNC(c4ccccc4)C3)CC2)nc(C)n1` (stereo unspecified), with 30%; and `CN1CCN(CCCCNC2CC3CCC(C2)N3Cc2ccccc2)CC1` (stereo unspecified), with 34%; and `COCCNc1nc(N[C@@H](C)c2ccccc2)c2ccccc2n1`, with 63%.
Next, `CC(CNc1nc(NCC(C)N2CCOCC2)c2cc(Cl)ccc2n1)N1CCOCC1` (stereo unspecified): 87%.
For the molecule `Fc1cccc(Cl)c1CN1CCC(NC[C@H]2CCCOC2)CC1`, the “% Inhibition” value amounted to 24%.
With `Cc1cnccc1N1CCCN(Cc2ccccc2OCCN2CCN(C)CC2)CC1`, the “% Inhibition” value was 99%.
Then `O=C(NC1CCN(CCOc2ccc(Cl)cc2)CC1)c1c[nH]c2ccncc2c1=O`, with 92%; and `O=C(Nc1cnc2c(c1)COCC2)c1cc2c(OC(F)(F)F)cccc2[nH]1`, with 95%; and `O[C@@]1(c2c[nH]nn2)CCN(c2ccnc3cc(Cl)ccc23)C1`, with 59%.
Then `c1ccc(-c2ccnc(C3CCN(CC45CNCC4C5)CC3)n2)cc1` (stereo unspecified), with 94%; and `CCOc1cc2nccc(N3C[C@H]4CN(C)C[C@H]4C3)c2cc1OCC`, with 98%.
In the case of `CCNc1cc(C)nc(NCCNC(=O)Nc2cc(F)cc(F)c2)n1`, the “% Inhibition” value worked out at 76%.
Then `Fc1ccc(-n2cc(CNCCC3CCN(c4ccncc4)CC3)cn2)cc1`, with 88%.
Next, `CNc1nc(N2CCN(CC(=O)NC3CCCCC3)CC2)nc2ccccc12`: 23%.
For `CN1CCN(CCNC2CCN3CCCC3C2)C(c2ccccc2)C1` (stereo unspecified), the “% Inhibition” value came to 32%.
Then `c1ccc(CNc2ccc(-c3noc(C45CCCN(CCC4)C5)n3)cn2)cc1`, with 82%; and `C[C@H]1CCCN(CCNC(=O)c2ccc(-c3ccc4c(=O)[nH]ccc4c3)cc2)C1`, with 58%.
Next, `COc1ccc2[nH]cc(-c3ccc(N)nc3)c2c1`: -7%.
Consider `CCCN1CCC(Nc2cc(C)nc3ccccc23)CC1`, for which the “% Inhibition” value was determined as 77%.
As for `c1ccc(CN2CCC(CCNC[C@@H]3CCCN4CCCC[C@H]34)CC2)cc1`, the “% Inhibition” value turned out to be 61%.
Next, `OC1CN(Cc2cnc(C3CCCCC3)nc2)CCC1Nc1ncccn1` (stereo unspecified): 1%; `Cc1ccc2[nH]c(CNC[C@@H](CO)C3CCC3)cc2c1C`: 65%; `Cc1ocnc1CNC[C@H](O)c1ccc(Cl)c(Cl)c1`: 89%.
Take `COc1ccc2[nH]cc(C3=CCN(c4ccc5nnc(-c6ccccc6F)n5n4)CC3)c2c1`: the “% Inhibition” value was determined as 51%.
With `Cc1nc2ccc(CNC3CCN(c4ccc(F)c(F)c4)CC3)cc2[nH]1`, the “% Inhibition” value is recorded as 56%.
Then `O=C(NCCN1CCCCC1)c1cccc(-c2cnc3ccc(F)cn23)c1`, with 26%; and `N[C@H]1CC[C@@H](NC2CCN(c3ccc(F)c(F)c3)CC2)CC1`, with 45%.
